# According to PubChem BioAssay (Tox21):
# Several values for one entry are separate records, joined by “and”; a condition that tells them apart may be missing. Equal entries are not always repeated. Some structures have more than one record in an assay (separate samples or runs), and their calls can disagree. Activity calls are given as the source filed them. Entries that show only a call come without a potency. Unless noted, calls follow the shape of the dose curve; as a rule, active = well fitted curve in the direction sought with a large enough effect in the repeat runs; inconclusive = weak or mixed curves; inactive = no such curve, though single readings can be large; an effect the other way counts as inactive or inconclusive.
# Key:
# [1] = qHTS assay for identifying genotoxic compounds that show differential cytotoxicity against isogenic chicken DT40 cell lines with known DNA damage response pathways - wild type cell line (AID 743012); also: nearly all actives have a fitted effect of over 60% in size; also: potency is read from the fitted curve at half-maximal effect
# Outline: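 Viability by ATP luminescence (CellTiter-Glo, 30 min RT) after 40 h compound treatment at 37 C/5% CO2, using 300 parental DNA repair-proficient DT40 cells per well.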
# [2] = qHTS assay for identifying genotoxic compounds that show differential cytotoxicity against isogenic chicken DT40 cell lines with known DNA damage response pathways - Rev3 mutant cell line (AID 743014); also: nearly all actives have a fitted effect of over 55% in size; also: potency is read from the fitted curve at half-maximal effect
# [3] = qHTS assay for identifying genotoxic compounds that show differential cytotoxicity against isogenic chicken DT40 cell lines with known DNA damage response pathways - Rad54/Ku70 mutant cell line (AID 743015); also: nearly all actives have a fitted effect of over 60% in size; also: potency is read from the fitted curve at half-maximal effect
# [4] = qHTS assay to identify small molecule antagonists of the androgen receptor (AR) signaling pathway - cell viability counter screen (AID 743033; also: nearly all actives have a fitted effect of over 45% in size; also: potency is read from the fitted curve at half-maximal effect)
# [5] = qHTS assay to identify small molecule antagonists of the androgen receptor (AR) signaling pathway using the MDA cell line - cell viability counter screen (AID 743041; also: nearly all actives have a fitted effect of over 45% in size)
# Outline: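 qHTS viability read-out; MDA-kb2 AR-luc; R1881-stimulated; 16 h exposure at 37C, 0% CO2; CellTiter-Fluor, 30 min; fluorescence intensity.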
# [6] = qHTS assay to identify small molecule antagonists of the thyroid receptor (TR) signaling pathway (AID 743065); also: nearly all actives have a fitted effect of over 55% in size; also: potency is read from the fitted curve at half-maximal effect
# Outline: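 GH3.TRE-Luc rat pituitary cells carrying two TR response elements driving luciferase were plated for 4 h, given compound plus 1 nM T3 (final), and incubated 23.5 h at 37 C. ONE-Glo luminescence measured reporter inhibition; CellTiter-Fluor fluorescence tracked cytotoxicity.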
# [7] = test system: thyroid hormone receptor (rat, GH3 cells); experiment: qHTS assay to identify small molecule agonists of the thyroid receptor (TR) signaling pathway (AID 743066; calls by dose curve)
# [8] = biological target: Estrogen receptor (Homo sapiens) (UniProt P03372); experiment: qHTS assay to identify small molecule antagonists of the estrogen receptor alpha (ER-alpha) signaling pathway (AID 743069; active = well fitted curve in the direction sought with a large enough effect in the signal ratio in the repeat runs, not every such curve was filed as active; inconclusive = weak or mixed curves, or effect the other way; inactive = no such curve, though single readings can be large or run the other way; the % refers to the signal ratio; also: potency is read from the fitted curve at half-maximal effect)
# Outline: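 Screening used a UAS-driven beta-lactamase reporter integrated into HEK293 cells expressing ER-alpha, stimulated with 17beta-estradiol alongside test compounds over 18 hr at 37C; signal came from LiveBLAzer B/G FRET fluorescence.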
# [9] = qHTS assay to identify small molecule antagonists of the estrogen receptor alpha (ER-alpha) signaling pathway - cell viability counter screen (AID 743074; calls by dose curve; also: nearly all actives have a fitted effect of over 45% in size; also: potency is read from the fitted curve at half-maximal effect)
# [10] = biological target: Estrogen receptor (Homo sapiens) (UniProt P03372); experiment: qHTS assay to identify small molecule agonists of the estrogen receptor alpha (ER-alpha) signaling pathway (AID 743075; calls by dose curve; also: potency is read from the fitted curve at half-maximal effect)
# [11] = biological target: Estrogen receptor (Homo sapiens) (UniProt P03372); experiment: qHTS assay to identify small molecule agonists of the estrogen receptor alpha (ER-alpha) signaling pathway using the BG1 cell line (AID 743079); also: nearly all actives have a fitted effect of over 20% in size; also: potency is read from the fitted curve at half-maximal effect
# [12] = qHTS assay to identify small molecule antagonists of the estrogen receptor alpha (ER-alpha) signaling pathway using the BG1 cell line - cell viability counter screen (AID 743081);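 also: compound given together with 17beta-estradiol as the ER stimulus; nearly all actives have a fitted effect of over 45% in size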; also: potency is read from the fitted curve at half-maximal effect
# Aromatase (Homo sapiens) = Aromatase (Homo sapiens) (UniProt P11511); experiment: qHTS assay to identify aromatase inhibitors (AID 743083); also: nearly all actives have a fitted effect of over 55% in size; also: potency is read from the fitted curve at half-maximal effect
# [13] = qHTS assay to identify small molecule antagonists of the thyroid receptor (TR) signaling pathway - cell viability counter screen (AID 743064); also: nearly all actives have a fitted effect of over 50% in size; also: potency is read from the fitted curve at half-maximal effect
# Outline: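 GH3.TRE-Luc rat pituitary cells carrying a TRE-luciferase reporter were treated with compound plus 1 nM T3 (final) for 23.5 h at 37 °C. Viability was then read in the same wells by CellTiter-Fluor fluorescence after a further 30 min.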
# [14] = qHTS assay to identify small molecule antagonists of the estrogen receptor alpha (ER-alpha) signaling pathway using the BG1 cell line (AID 743080; calls by dose curve;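 also: BG1 cells stimulated with 17beta-estradiol alongside compound; nearly all actives have a fitted effect of over 25% in size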; also: potency is read from the fitted curve at half-maximal effect)
# Outline: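 BG1-Luc-4E2 cells (endogenous full-length ER-alpha, 4xERE luciferase) hormone-starved 5 days in charcoal-stripped FBS, plated 4,000/well for 24 h, then compound plus 17beta-estradiol for 21.5 h at 37 C; ONE-Glo luminescence read.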
# [15] = biological target: Androgen receptor (Homo sapiens) (UniProt P10275); experiment: qHTS assay to identify small molecule antagonists of the androgen receptor (AR) signaling pathway using the MDA cell line (AID 743042; also: nearly all actives have a fitted effect of over 55% in size; also: potency is read from the fitted curve at half-maximal effect)
# Outline: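 MDA-kb2 cells (human breast carcinoma, stably carrying an MMTV-luciferase reporter responsive to AR and GR) were plated at 3,000 cells/well and preincubated 5 hr at 37C, then given compound plus R1881 agonist for 16 h. ONE-Glo luminescence was read.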
# [16] = biological target: Androgen receptor (Homo sapiens) (UniProt P10275); experiment: qHTS assay to identify small molecule agonists of the androgen receptor (AR) signaling pathway (AID 743036; active = well fitted activation curve with a large enough effect in the signal ratio in the repeat runs, with a control signal flat, not every such curve was filed as active; inconclusive = weak or mixed curves, or effect the other way; inactive = no such curve, though single readings can be large or run the other way; the % refers to the signal ratio)
# Outline: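 HEK293 cells stably carrying a UAS-driven beta-lactamase reporter (GeneBLAzer AR-UAS-bla-GripTite) were plated at 2,000 cells/well, rested 4 h at 37C, then exposed to compounds in DMSO for 16 h. LiveBLAzer B/G FRET substrate was added for 2 h at room temperature; fluorescence read.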
# [17] = biological target: Androgen receptor (Homo sapiens) (UniProt P10275); experiment: qHTS assay to identify small molecule agonists of the androgen receptor (AR) signaling pathway using the MDA cell line (AID 743040; also: nearly all actives have a fitted effect of over 20% in size); settings: MDA-kb2 AR-luc cells, MMTV luciferase, 16 h; activity change: at 70.3 µM (top of the series), stronger effect = higher value
# Outline: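 Agonist activity is measured as luciferase luminescence in human MDA-kb2 cells whose MMTV reporter responds to both AR and GR. Compounds in DMSO incubate 16 h at 37C, 0% CO2, and ONE-Glo is read after 30 min.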
# Estrogen receptor (Homo sapiens), sequence (P03372 whole entry, looked up): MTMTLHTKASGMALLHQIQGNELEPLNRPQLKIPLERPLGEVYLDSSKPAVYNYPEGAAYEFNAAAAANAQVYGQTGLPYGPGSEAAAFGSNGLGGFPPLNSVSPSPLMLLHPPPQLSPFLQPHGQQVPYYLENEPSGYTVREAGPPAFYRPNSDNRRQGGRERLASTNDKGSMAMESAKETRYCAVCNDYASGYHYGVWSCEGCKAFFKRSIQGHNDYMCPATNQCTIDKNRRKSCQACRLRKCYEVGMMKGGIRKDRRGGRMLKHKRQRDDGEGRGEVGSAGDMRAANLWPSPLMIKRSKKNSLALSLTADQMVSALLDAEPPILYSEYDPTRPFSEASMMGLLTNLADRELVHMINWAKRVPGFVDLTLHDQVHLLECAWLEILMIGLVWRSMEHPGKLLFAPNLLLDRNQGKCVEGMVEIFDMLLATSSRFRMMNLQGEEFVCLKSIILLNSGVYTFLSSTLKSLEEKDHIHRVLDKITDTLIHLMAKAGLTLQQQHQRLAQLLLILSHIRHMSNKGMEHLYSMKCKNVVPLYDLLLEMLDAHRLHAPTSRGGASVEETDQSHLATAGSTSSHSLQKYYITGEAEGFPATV
# Androgen receptor (Homo sapiens), sequence (P10275 whole entry, looked up): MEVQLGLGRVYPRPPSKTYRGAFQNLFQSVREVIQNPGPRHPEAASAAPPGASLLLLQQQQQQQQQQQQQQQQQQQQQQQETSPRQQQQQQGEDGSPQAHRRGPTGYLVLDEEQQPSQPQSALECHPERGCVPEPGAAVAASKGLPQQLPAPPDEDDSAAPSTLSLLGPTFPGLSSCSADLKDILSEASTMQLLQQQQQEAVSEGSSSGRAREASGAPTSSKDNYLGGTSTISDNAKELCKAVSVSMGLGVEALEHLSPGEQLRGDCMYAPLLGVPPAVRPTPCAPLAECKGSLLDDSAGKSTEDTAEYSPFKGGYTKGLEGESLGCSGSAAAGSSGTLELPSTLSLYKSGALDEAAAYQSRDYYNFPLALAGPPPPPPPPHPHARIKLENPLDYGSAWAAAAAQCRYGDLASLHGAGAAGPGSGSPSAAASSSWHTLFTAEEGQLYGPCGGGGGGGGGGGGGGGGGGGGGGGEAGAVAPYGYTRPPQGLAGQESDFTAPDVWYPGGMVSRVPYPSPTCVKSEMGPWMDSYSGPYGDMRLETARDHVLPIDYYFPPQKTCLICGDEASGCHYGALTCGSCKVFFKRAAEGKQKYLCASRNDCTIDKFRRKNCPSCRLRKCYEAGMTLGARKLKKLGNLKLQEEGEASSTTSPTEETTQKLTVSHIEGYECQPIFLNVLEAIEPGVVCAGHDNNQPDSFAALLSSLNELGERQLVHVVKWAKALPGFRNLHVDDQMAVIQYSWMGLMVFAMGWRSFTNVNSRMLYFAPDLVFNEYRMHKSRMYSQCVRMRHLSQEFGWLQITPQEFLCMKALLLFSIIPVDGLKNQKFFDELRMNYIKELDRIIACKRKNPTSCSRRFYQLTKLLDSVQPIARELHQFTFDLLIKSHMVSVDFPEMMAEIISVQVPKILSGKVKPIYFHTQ
# Aromatase (Homo sapiens), sequence (P11511 whole entry, looked up): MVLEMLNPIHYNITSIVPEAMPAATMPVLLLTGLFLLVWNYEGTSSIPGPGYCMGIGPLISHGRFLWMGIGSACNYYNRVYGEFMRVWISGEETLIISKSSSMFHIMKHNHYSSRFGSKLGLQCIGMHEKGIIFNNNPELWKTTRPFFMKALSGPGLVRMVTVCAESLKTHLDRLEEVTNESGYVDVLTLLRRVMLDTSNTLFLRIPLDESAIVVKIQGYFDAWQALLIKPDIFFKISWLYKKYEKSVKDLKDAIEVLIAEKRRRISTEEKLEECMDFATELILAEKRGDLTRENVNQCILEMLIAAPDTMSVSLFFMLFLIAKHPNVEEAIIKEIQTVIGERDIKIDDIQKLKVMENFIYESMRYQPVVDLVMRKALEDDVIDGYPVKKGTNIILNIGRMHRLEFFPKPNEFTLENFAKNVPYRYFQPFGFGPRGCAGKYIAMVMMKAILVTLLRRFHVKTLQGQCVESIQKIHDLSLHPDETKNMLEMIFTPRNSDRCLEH
SMILES,Potency [1],Potency [2],Potency [3],Potency [4],Potency [5],Potency [6],Potency [7],Potency [8],Potency [9],Potency [10],Potency [11],Potency [12],Potency (Aromatase (Homo sapiens)),Potency [13],Potency [14],Potency [15],Potency [16],Potency [17]
Cc1c(COC(=O)[C@@H]2[C@H](/C=C(\Cl)C(F)(F)F)C2(C)C)cccc1-c1ccccc1,inactive,inactive,inactive,inactive,inactive,15 µM (active) and 15.3 µM (active),inactive,inactive,26.9 µM (active),inactive,inactive,inactive,inactive,,,,,
Cc1ccc(N)c(N)c1,54.6 µM (active) and 17.2 µM (active),30.7 µM (active) and 21.7 µM (active),48.7 µM (active) and 21.7 µM (active),inactive,inactive,12.2 µM (active) and 19.3 µM (active),inactive,,inactive,,,inactive,,13.7 µM (active) and 24.3 µM (active),,,,
Brc1ccc(Oc2cc(Br)c(Br)cc2Br)c(Br)c1,inactive,inactive,inactive,inactive,inactive,,inactive,inactive,inactive,inactive,inactive and 61.6 µM (active),inactive,inactive,48.9 µM (active),inactive,,,
CCCCCCOC(=O)c1ccccc1C(=O)OCCCCCC,inactive and 30.6 µM (active),inactive,inactive,inactive,inactive,inactive,inactive,inactive,inactive,inactive,inactive,inactive,inactive,inactive,inactive,,,
CC(C)(C)c1ccccc1O,,61.1 µM (active),inactive,inactive,inactive,inactive,inactive,,inactive,,,inactive,inactive,inactive,,,,
COc1ccc(C(CN(C)C)C2(O)CCCCC2)cc1 (stereo not drawn),inactive,inactive,inactive,inactive,inactive,inactive,inactive,,inactive,,,inactive,inactive,inactive,,,,
Nc1ccc(Cl)cc1N,,,42.3 µM (active),,inactive,24.3 µM (active),inactive,,inactive,,,inactive,inactive,42 µM (active),,inactive,,
CCC(C)(c1ccc(O)cc1)c1ccc(O)cc1,27.3 µM (active),61.1 µM (active) and 34.4 µM (active),30.6 µM (active),inactive,inactive,61.1 µM (active),inactive,616 nM [inconclusive] (active) and 309 nM [inconclusive] (active),inactive,195 nM [inconclusive] (active) and 1.95 µM [inconclusive] (active),243 nM (active) and 273 nM (active),inactive,61.1 µM (active) and inactive,,inactive,,,
Nc1c(Cl)cc([N+](=O)[O-])cc1Cl,,inactive and 61.1 µM (active),inactive and 61.1 µM (active),,inactive,inactive,inactive,inactive,inactive,inactive,inactive,inactive,inactive,inactive,inactive,inactive and 61.1 µM (active),inactive,inactive
O=C(CCl)c1ccccc1,inactive and 68.6 µM (active),54.5 µM (active),61.1 µM (active),inactive,inactive,,inactive,,inactive,,,inactive,inactive,inactive and 68.6 µM (active),,,,
CC(C)C(=O)OCC(C)(C)C(OC(=O)C(C)C)C(C)C (stereo not drawn),,,,inactive,inactive,,inactive,inactive,inactive,6.92 µM [inconclusive] (active),12.2 µM (active),inactive,inactive,inactive,inactive,,,
Oc1c(Cl)c(Cl)c(Cl)c(Cl)c1Cl,,inactive,,21.4 µM (active),inactive,8.46 µM (active) and 27.2 µM (active),inactive,8.54 µM [inconclusive] (active),,inactive,,inactive,inactive,26.8 µM (active),59.9 µM (active) and 27.2 µM (active),,,
CC(C)NC(C)C,inactive,inactive,inactive,inactive,inactive,inactive,inactive,inactive,inactive,inactive,inactive,inactive,inactive,inactive,inactive,,,
C[C@]12CCC(=O)C[C@@H]1CC[C@@H]1[C@@H]2CC[C@]2(C)[C@@H](O)CC[C@@H]12,26.6 µM (active) and inactive,,inactive,inactive,inactive,48 µM (active),inactive,,inactive,,,inactive,inactive,inactive,,,,
CCC(C)c1cc([N+](=O)[O-])cc([N+](=O)[O-])c1O (stereo not drawn),inactive and 27.3 µM (active),inactive and 30.6 µM (active),inactive and 27.3 µM (active),inactive and 19.5 µM (active),,,inactive,inactive and 6.92 µM [inhibitor] (active),inactive,inactive,inactive,inactive and 4.86 µM (active),inactive and 30.6 µM (active),27.3 µM (active),inactive,,,
Oc1cc(Cl)ccc1Oc1ccc(Cl)cc1Cl,7.02 µM (active),11.4 µM (active),26.6 µM (active) and 10.3 µM (active),inactive,inactive,8.84 µM (active),inactive,,inactive and 11.2 µM (active),,,inactive,inactive and 24.8 µM (active),11.5 µM (active),,,,
